Measured values: PubChem BioAssay (Tox21)
Records with an inconclusive call do not appear. Active and inactive are the calls of the source. Calls follow the shape of the dose curve; as a rule, active = well fitted curve in the direction sought with a large enough effect in the repeat runs; inconclusive = weak or mixed curves; inactive = no such curve, though single readings can be large; an effect the other way counts as inactive or inconclusive.

Legend:
[1] = Caspase-3/7 induction in CHO-K1 cells by small molecules, qHTS assay (AID 1346980); also: % is scaled to controls: 0 for no effect and ±100 for the full control effect; nearly all actives have a fitted effect of over 15% in size
In short: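 Luminescent Caspase-Glo 3/7 read (30min, room temperature) quantified apoptosis induction. Cells were wild-type CHO-K1, treated with compound for 17hr at 37 C and 5% CO2.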

[2] = target: Cytochrome P450 2D6 (Homo sapiens) (UniProt P10635); experiment: Cytochrome P450 Family 2 Subfamily D Member 6 (CYP2D6) small molecule antagonists: luciferase reporter qHTS assay (AID 1671196); also: nearly all actives have a fitted effect of over 50% in size; also: potency is read from the fitted curve at half-maximal effect
In short: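 CYP2D6 activity was followed as luminescence from its luciferin product after a 1 h NADPH-driven reaction at room temperature. Enzyme-substrate mix and compound were pre-incubated for 10 min, and the signal was read 20 min after adding detection reagent.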

[3] = target: Cytochrome P450 2C19 (Homo sapiens) (UniProt P33261); experiment: Cytochrome P450 Family 2 Subfamily C Member 19 (CYP2C19) small molecule antagonists: luciferase reporter qHTS assay (AID 1671197); also: nearly all actives have a fitted effect of over 65% in size; also: potency is read from the fitted curve at half-maximal effect
In short: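 P450-Glo CYP2C19 screening system; proluciferin substrate; DMSO compound stocks; 10 min RT preincubation; NADPH regeneration, 1 h at 37C; luciferin detection reagent, 20 min RT; luminescence as RLU.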

[4] = target: Cytochrome P450 2C9 (Homo sapiens) (UniProt P11712); experiment: Cytochrome P450 Family 2 Subfamily C Member 9 (CYP2C9) small molecule antagonists: luciferase reporter qHTS assay (AID 1671198); also: potency is read from the fitted curve at half-maximal effect; nearly all actives have a fitted effect of over 50% in size
In short: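 Enzyme-substrate mix preincubated with compound 10 min at room temperature; reaction started with NADPH regeneration solution, 1 h 37C. Luminescent luciferin product read after 20 min detection reagent.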

[5] = target: Cytochrome P450 1A2 (Homo sapiens) (UniProt P05177); experiment: Cytochrome P450 Family 1 Subfamily A Member 2 (CYP1A2) small molecule antagonists: luciferase reporter qHTS assay (AID 1671199); also: nearly all actives have a fitted effect of over 50% in size; also: potency is read from the fitted curve at half-maximal effect
In short: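 Luminescence from luciferin formed by CYP1A2 from a proluciferin substrate, read 20 min after detection reagent. Compound was pre-incubated 10 min with enzyme-substrate, and reaction started with NADPH regeneration solution for 1 h at room temperature; furafylline control.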

[6] = target: Voltage-gated inwardly rectifying potassium channel KCNH2 (Homo sapiens) (UniProt Q12809); experiment: Human Ether-a-go-go-Related Gene (hERG) channel small molecule antagonists: fluorescence cell-based qHTS assay (AID 1671200); also: nearly all actives have a fitted effect of over 50% in size; also: potency is read from the fitted curve at half-maximal effect
In short: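 Fluorescence at 540 nm emission (480 nm excitation) was recorded kinetically for 2 min at 1-second intervals once the thallium-containing stimulus reached cells previously loaded with FluxOR II dye.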

[7] = target: Cytochrome P450 3A4 (Homo sapiens) (UniProt P08684); experiment: Cytochrome P450 Family 3 Subfamily A Member 4 (CYP3A4) small molecule antagonists: luciferase reporter qHTS assay (AID 1671201)
In short: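 qHTS, 1536-well. CYP3A4 + proluciferin substrate, cpd 10 min RT → NADPH regen 1 h RT → detection reagent 20 min → luminescence (RLU). Ketoconazole positive control.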

[8] = Caspase-3/7 induction in HepG2 cells by small molecules, qHTS assay (AID 1346978); also: % is scaled to controls: 0 for no effect and ±100 for the full control effect; nearly all actives have a fitted effect of over 15% in size
In short: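 Caspase-3/7 induction was measured by Caspase-Glo 3/7 luminescence (30 min, room temperature) after a 17 hr compound exposure of wild-type HepG2 cells seeded at 2,000 per well and pre-incubated 5 hr.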

[9] = Caspase-3/7 induction in HepG2 cells by small molecules, qHTS cell viability counter screen (AID 1346981); also: series mostly up to about 92 µM; % is scaled to controls: 0 for no effect and ±100 for the full control effect; nearly all actives have a fitted effect of over 30% in size
In short: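 CellTiter-Fluor fluorescence measured viability in the same wells used for Caspase-Glo 3/7. HepG2 (wild type) at 2,000 cells/well were pre-incubated 5 hr, dosed, and given reagent at 16 hr, with 1 hr further at 37C.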

[10] = target: Nuclear receptor subfamily 1 group I member 2 (Homo sapiens) (UniProt O75469); experiment: Human pregnane X receptor (PXR) small molecule agonists, qHTS assay (AID 1346982); also: potency is read from the fitted curve at half-maximal effect; nearly all actives have a fitted effect of over 35% in size
In short: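 Agonist mode: luminescence from ONE-Glo after 24 h compound exposure at 37C in HepG2 cells carrying hPXR-responsive CYP3A4 luciferase, plated in charcoal-stripped serum medium 5 h beforehand.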

[11] = target: Nuclear receptor subfamily 1 group I member 2 (Rattus norvegicus) (UniProt Q9R1A7); experiment: Rat pregnane X receptor (rPXR) activation by small molecules, qHTS assay (AID 1346983); conditions: rPXR luciferase reporter cells, One-Glo luminescence, 24 h; max activation: hits give high values; also: % is scaled to controls: 0 for no effect and ±100 for the full control effect; nearly all actives have a fitted effect of over 20% in size
In short: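 Luminescent readout (One-Glo luciferase, 30 min room temperature) followed 24 hr compound treatment at 37 C of rPXR cells plated 2,000 per well and preincubated 5hr; qHTS format with compounds delivered in DMSO.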

[12] = target: Nuclear receptor subfamily 1 group I member 2 (Homo sapiens) (UniProt O75469); experiment: CYP3A4 induction through human pregnane X receptor (PXR) by small molecules, qHTS assay (AID 1346984); also: % is scaled to controls: 0 for no effect and ±100 for the full control effect; nearly all actives have a fitted effect of over 40% in size
In short: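 Read-out is luminescence after One-Glo addition, following a 3 hr, 37C incubation with Luciferin-IPA CYP3A4 substrate (3uM final). Before that, compounds were on DPX-2 cells (HepG2 co-transfected with PXR element plus CYP3A4-promoter luciferase) for 24 hr at 37C.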

[13] = target: Nuclear receptor subfamily 1 group I member 2 (Homo sapiens) (UniProt O75469); experiment: Human pregnane X receptor (PXR) activation by small molecules, qHTS assay (AID 1346985); also: % is scaled to controls: 0 for no effect and ±100 for the full control effect; nearly all actives have a fitted effect of over 40% in size
In short: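 DPX-2 cells (HepG2 co-transfected with a PXR response element and a CYP3A4-promoter luciferase construct) were seeded at 2,000 per well, rested 5 hr at 37C, then exposed to DMSO-dissolved compounds for 24 hr. Activation was read as luciferase luminescence.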

Chain of Voltage-gated inwardly rectifying potassium channel KCNH2 (Homo sapiens) (Q12809 whole entry, looked up): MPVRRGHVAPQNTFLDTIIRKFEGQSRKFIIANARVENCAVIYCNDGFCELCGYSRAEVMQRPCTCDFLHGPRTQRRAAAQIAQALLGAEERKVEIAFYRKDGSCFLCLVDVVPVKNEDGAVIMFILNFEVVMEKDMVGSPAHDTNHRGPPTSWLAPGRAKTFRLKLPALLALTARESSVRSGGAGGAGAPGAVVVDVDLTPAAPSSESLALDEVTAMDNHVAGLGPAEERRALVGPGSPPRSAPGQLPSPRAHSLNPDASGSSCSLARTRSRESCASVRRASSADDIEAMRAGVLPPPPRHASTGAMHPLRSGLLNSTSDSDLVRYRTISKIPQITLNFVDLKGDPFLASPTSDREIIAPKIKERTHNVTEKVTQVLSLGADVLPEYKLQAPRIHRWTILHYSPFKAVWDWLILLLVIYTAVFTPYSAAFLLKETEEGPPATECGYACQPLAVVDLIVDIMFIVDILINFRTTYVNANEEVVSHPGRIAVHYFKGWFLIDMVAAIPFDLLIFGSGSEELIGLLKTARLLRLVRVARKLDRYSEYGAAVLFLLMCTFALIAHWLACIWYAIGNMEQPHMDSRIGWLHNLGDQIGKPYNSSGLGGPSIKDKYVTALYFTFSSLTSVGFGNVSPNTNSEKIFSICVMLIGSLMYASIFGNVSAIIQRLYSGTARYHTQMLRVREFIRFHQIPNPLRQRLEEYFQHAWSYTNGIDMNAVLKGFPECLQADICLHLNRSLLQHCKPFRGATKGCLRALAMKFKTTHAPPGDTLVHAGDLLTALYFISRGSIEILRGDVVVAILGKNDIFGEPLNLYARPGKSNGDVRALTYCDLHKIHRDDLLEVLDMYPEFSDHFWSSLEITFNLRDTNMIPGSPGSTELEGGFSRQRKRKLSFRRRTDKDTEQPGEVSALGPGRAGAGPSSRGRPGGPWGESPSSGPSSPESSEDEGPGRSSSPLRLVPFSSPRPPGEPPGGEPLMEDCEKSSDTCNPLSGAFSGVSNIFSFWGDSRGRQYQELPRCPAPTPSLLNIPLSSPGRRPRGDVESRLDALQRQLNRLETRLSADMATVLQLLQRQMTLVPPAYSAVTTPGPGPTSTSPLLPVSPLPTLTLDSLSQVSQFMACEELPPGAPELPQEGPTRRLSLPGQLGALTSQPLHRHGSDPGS
Chain of Cytochrome P450 2D6 (Homo sapiens) (P10635 whole entry, looked up): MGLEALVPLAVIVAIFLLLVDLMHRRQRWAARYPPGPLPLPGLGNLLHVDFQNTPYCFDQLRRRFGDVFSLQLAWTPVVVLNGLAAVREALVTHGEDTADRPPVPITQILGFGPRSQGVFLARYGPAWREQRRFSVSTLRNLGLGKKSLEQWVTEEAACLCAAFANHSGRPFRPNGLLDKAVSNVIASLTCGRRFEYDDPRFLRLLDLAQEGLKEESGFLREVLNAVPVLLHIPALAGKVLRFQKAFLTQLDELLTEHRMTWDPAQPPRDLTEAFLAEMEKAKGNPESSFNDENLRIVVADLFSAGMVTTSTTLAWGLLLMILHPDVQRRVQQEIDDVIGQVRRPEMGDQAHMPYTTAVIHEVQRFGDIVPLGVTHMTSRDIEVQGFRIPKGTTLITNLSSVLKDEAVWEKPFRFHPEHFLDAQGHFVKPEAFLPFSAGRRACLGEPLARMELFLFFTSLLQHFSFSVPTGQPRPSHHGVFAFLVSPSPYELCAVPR
Chain of Cytochrome P450 2C19 (Homo sapiens) (P33261 whole entry, looked up): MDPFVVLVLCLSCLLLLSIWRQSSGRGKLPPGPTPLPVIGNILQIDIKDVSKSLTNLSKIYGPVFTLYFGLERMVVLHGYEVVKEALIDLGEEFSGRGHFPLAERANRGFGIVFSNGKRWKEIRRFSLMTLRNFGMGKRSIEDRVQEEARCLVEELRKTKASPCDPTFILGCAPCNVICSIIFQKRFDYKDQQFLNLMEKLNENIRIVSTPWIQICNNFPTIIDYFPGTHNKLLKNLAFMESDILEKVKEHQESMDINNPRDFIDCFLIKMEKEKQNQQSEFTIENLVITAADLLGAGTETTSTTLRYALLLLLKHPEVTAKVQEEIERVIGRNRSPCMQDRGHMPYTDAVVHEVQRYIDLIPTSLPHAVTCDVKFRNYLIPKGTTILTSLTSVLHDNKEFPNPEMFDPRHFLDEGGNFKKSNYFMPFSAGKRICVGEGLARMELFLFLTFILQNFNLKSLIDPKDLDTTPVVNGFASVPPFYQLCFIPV
Chain of Cytochrome P450 1A2 (Homo sapiens) (P05177 whole entry, looked up): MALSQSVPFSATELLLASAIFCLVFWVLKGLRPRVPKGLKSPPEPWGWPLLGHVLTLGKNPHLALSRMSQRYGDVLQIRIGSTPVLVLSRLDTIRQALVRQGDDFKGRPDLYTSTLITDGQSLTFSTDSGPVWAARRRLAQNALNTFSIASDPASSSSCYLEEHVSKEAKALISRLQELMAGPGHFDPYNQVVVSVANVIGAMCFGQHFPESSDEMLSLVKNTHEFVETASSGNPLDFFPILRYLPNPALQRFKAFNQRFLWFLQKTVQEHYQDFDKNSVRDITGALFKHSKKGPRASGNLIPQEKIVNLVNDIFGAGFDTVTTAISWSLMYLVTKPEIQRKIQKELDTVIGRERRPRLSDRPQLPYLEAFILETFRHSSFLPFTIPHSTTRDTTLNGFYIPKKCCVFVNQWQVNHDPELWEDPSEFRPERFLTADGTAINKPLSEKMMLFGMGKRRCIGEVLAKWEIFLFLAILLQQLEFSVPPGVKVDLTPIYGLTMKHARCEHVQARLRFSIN
Chain of Nuclear receptor subfamily 1 group I member 2 (Homo sapiens) (O75469 whole entry, looked up): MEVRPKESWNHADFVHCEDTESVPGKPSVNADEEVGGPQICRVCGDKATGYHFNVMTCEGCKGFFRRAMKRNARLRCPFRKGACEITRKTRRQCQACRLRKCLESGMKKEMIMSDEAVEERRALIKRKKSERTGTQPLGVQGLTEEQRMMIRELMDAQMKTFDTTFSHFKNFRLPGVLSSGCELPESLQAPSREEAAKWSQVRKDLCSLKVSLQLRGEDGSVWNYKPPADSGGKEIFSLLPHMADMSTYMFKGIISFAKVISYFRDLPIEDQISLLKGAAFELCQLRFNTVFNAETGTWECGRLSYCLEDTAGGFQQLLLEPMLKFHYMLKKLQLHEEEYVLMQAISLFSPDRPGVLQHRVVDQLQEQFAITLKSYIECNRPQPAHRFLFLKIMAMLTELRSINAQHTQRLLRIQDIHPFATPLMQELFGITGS
Chain of Cytochrome P450 3A4 (Homo sapiens) (P08684 whole entry, looked up): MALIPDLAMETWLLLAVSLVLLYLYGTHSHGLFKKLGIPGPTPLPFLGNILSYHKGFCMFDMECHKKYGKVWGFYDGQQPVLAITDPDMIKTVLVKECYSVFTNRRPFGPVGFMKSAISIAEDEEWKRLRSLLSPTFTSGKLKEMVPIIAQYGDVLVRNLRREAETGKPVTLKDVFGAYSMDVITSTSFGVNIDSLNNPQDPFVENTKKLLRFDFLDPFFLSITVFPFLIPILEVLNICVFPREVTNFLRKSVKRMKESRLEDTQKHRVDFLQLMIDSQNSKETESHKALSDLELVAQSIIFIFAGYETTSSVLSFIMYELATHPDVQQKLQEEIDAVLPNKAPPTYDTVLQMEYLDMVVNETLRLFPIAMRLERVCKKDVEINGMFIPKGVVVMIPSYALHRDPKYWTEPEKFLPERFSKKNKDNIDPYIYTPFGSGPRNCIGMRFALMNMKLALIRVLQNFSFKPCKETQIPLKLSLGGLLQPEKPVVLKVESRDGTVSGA
Chain of Cytochrome P450 2C9 (Homo sapiens) (P11712 whole entry, looked up): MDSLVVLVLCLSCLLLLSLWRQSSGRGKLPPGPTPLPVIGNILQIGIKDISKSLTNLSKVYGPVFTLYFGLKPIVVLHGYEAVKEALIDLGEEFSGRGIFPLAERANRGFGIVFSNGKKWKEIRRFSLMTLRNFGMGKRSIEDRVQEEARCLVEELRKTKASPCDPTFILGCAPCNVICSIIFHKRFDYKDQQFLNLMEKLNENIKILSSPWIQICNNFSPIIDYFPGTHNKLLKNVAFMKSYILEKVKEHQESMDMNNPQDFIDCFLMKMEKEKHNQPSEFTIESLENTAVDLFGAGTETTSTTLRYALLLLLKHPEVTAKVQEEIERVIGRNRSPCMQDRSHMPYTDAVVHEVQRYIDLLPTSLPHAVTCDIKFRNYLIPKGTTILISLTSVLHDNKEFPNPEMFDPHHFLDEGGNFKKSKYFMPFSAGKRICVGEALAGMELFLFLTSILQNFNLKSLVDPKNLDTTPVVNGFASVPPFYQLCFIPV
Chain of Nuclear receptor subfamily 1 group I member 2 (Rattus norvegicus) (Q9R1A7 whole entry, looked up): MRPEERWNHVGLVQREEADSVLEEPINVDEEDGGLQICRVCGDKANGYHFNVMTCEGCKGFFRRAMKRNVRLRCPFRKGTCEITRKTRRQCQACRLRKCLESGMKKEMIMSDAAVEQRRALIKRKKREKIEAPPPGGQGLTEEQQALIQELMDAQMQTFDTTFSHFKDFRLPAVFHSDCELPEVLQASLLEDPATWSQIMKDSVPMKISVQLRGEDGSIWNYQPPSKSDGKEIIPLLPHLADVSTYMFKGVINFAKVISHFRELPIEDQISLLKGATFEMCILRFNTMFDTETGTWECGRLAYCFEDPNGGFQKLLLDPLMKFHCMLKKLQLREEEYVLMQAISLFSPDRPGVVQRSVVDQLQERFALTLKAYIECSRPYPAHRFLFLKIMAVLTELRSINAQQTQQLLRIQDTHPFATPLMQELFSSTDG

CCOC(=O)NCCOc1ccc(Oc2ccccc2)cc1
inactive: Potency [1] | Potency [7]
active: Potency [2] 35.6 µM | Potency [3] 6.33 µM | Potency [4] 20 µM | Potency [5] 11.2 µM | Potency [6] 43.6 µM

C=CC(=O)OCCOc1ccccc1
inactive: Potency [8] | Potency [1] | Potency [9] | Potency [6]

O=C(Cl)c1cc(C(=O)Cl)cc(C(=O)Cl)c1
active: Potency [10] 54.5 µM | Potency [4] 28.3 µM | Potency [5] 39.9 µM
inactive: Potency [8] | Potency [1] | Potency [9] | Potency [3]

CO[C@@H]1[C@H](OC(=O)/C=C/C=C/C=C/C=C/C(=O)O)CC[C@]2(CO2)[C@H]1[C@@]1(C)O[C@@H]1CC=C(C)C
active: Potency [10] 15.4 µM
inactive: Potency [8] | Potency [9] | max activation [11] 0.0882% | Potency [12] | Potency [13] | Potency [6]

CN(C)CCN(Cc1ccc(Cl)cc1)c1ccccn1
inactive: Potency [9] | Potency [7]
active: Potency [2] 0.275 µM | Potency [6] 2.39 µM

COc1cc2nc(N3CCN(C(=O)C4COc5ccccc5O4)CC3)nc(N)c2cc1OC (stereo not given)
inactive: Potency [8] | Potency [1] | max activation [11] -0.947% | Potency [2] | Potency [3] | Potency [5]
